Results published in PubChem BioAssay.
Records with an inconclusive call do not appear. Calls of active or inactive are those of the source.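 Rule for the calls, unless noted: active = RAM network inhibition above 8.4% in each of two replicates, 3 SD over the compound average; inconclusive = above 8.4% inhibition in only one replicate; inactive = 8.4% inhibition or less in each replicate.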

Tests used:
[1] = S. cerevisiae growth inhibition in permissive medium (OD615), pilot counter-assay for S. cerevisiae lifespan shortening project, permissive growth control (AID 705;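 active = growth inhibition above 25% in both replicates, a cutoff set 3 SD above the mean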); details: OD615, 24 h, at 10 µM, stronger effect = higher value
[2] = doxorubicin toxicity protection in MRP-1 cells – H69AR cells, CellTiter-Glo, duplicate, MRP-1 activator project, pilot screen (AID 807;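 active = viability increase at or above a cutoff of the median across tested compounds plus 3 SD, cut at about 8.5% in these data, passing the limit was not always enough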;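 note: compound pretreatment 18-22 h then 72 h combined with doxorubicin; 0% = doxorubicin alone and 100% = vehicle without doxorubicin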); details: H69AR viability with doxorubicin, CellTiter-Glo luminescence; at 10 µM; stronger effect = higher value
[3] = viability of HCT116 without oncogenic beta-catenin – human colon tumor cells, pilot screen (AID 823;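 active = cell viability at or below a set limit in both duplicate runs, the limit being the all-compound median minus 4 SD, cut at about 23% in these data, passing the limit was not always enough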;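 note: 0% = wells killed by 20 µM Hyamine and 100% = untreated DMSO cell wells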); details: HCT116 beta-catenin knockout viability, CellTiter-Glo, 60 h; at 10 µM; stronger effect = lower value
[4] = viability of PTEN-null HCT116 cells – cell-based, HCT116 clonal line, CellTiter-Glo, pilot screen (AID 824;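 active = viability at or below 27.92% in each of two runs, the all-compound median minus 4 SD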;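 note: 0% = 20 µM Hyamine control and 100% = vehicle cell control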); details: HCT116 PTEN-deleted viability, 60 h, at 10 µM, stronger effect = lower value
[5] = RAM pathway blockade in budding yeast – dse1pr::URA3 reporter, 5-FOA selection, pilot screen (AID 869;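 active = inhibition over a set limit, the all-compound mean plus 3 SD, in both replicate runs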;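 note: 0% = DMSO wells with no growth and 100% = 10 µM 1-NA-PP1 with full growth; RAM network block rescues cells from 5-FOA so hits raise OD615 growth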); details: S. cerevisiae dse1pr::URA3 5-FOA growth, OD615, 2 d; at 10 µM; stronger effect = higher value; strain carries analog-sensitive mutant Cbk1 kinase
[6] = RAM signaling pathway blockade in yeast – S. cerevisiae, Pdr1DBD-CYC8 efflux-inhibited sensitized strain, primary screen (AID 1298);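 note: 0% = DMSO untreated cells without growth and 100% = 10 µM 1-NA-PP1 full growth; higher means more yeast growth rescued from 5-FOA killing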; details: S. cerevisiae cbk1-as DSE1-URA3 strain, 5-FOA growth OD615, 2 d; at 50 µM; stronger effect = higher value
[7] = S. cerevisiae growth inhibition in restrictive medium, OD615, pilot screen, restrictive growth control, yeast lifespan reduction project (AID 706;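 active = growth inhibition above a set limit, 3 SD over mean compound inhibition, in both replicates, cut at about 43% in these data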;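 note: modified DeaD lifespan yeast strain shifted to restrictive glucose medium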); details: OD615, 48 h, at 10 µM, stronger effect = higher value
[8] = Her2 expression decrease, cell viability multiplex – SKBR3 breast tumor cells, AlphaScreen, ATP viability, primary screen (AID 461;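 active = Her2 level under about 52% in both replicate screens, with viability over 70% of control, limit read from the data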;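 for Her2 level: lower value means less Her2 protein in the cells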;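 for viability: percent of carrier control wells set as 100% viability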); details: SKBR3 Her2 protein level, 18-24 h, measured here: SKBR3 viability, ATP luminescence, at 10 µM
[9] = biological target: Receptor tyrosine-protein kinase erbB-2 (Homo sapiens) (UniProt P04626); assay: as above; details: 18-24 h, at 10 µM, stronger effect = lower value
[10] = reduced viability of SK-BR-3 breast cancer cells – cell-based, 24 h, human, pilot screen (AID 572;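 active = viability at or below 10% of carrier control in both of two separate runs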;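 note: compound exposure lasted between 18 and 24 h rather than exactly 24 h; 100% = carrier-treated control wells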); details: SK-BR-3 viability, CellTiter-Glo luminescence, at 10 µM, stronger effect = lower value
[11] = HUVEC growth inhibition – cell-based, human, primary screen (AID 575;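 active = viability at or below 30% in both replicate assays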;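 note: 100% = median of untreated cell wells with 0.1% DMSO on each plate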); details: HUVEC proliferation, CellTiter-Glo luminescence, 72 h; at 10 µM; stronger effect = lower value
[12] = H69AR cell proliferation blockers – human, duplicate replicates, primary screen (AID 580;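 active = viability at or under a set limit in both replicates, limit being median viability minus 3 SD, cut at about 48% in these data, passing the limit was not always enough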;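 note: 100% = mean luminescence of untreated wells and 0% = no signal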); details: H69AR lung tumor cells viability, ATP luminescence, 72 h; at 10 µM; stronger effect = lower value
[13] = MRP1 drug-resistance reversers in H69AR cells – cell-based, doxorubicin co-treatment, pilot screen (AID 601;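 active = viability loss from added drug above about 55%, and viability with drug at most 40%, in both replicates, limit read from the data, passing the limit was not always enough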); details: CellTiter-Glo, 72 h, at 10 µM; for differential viability (reversal): stronger effect = higher value
[14] = H69AR cells + 2 uM doxorubicin, measured here: viability with 2 uM doxorubicin, stronger effect = lower value
[15] = H69AR cells, compound alone cytotoxicity

Chain of Receptor tyrosine-protein kinase erbB-2 (Homo sapiens) (P04626 whole entry, looked up): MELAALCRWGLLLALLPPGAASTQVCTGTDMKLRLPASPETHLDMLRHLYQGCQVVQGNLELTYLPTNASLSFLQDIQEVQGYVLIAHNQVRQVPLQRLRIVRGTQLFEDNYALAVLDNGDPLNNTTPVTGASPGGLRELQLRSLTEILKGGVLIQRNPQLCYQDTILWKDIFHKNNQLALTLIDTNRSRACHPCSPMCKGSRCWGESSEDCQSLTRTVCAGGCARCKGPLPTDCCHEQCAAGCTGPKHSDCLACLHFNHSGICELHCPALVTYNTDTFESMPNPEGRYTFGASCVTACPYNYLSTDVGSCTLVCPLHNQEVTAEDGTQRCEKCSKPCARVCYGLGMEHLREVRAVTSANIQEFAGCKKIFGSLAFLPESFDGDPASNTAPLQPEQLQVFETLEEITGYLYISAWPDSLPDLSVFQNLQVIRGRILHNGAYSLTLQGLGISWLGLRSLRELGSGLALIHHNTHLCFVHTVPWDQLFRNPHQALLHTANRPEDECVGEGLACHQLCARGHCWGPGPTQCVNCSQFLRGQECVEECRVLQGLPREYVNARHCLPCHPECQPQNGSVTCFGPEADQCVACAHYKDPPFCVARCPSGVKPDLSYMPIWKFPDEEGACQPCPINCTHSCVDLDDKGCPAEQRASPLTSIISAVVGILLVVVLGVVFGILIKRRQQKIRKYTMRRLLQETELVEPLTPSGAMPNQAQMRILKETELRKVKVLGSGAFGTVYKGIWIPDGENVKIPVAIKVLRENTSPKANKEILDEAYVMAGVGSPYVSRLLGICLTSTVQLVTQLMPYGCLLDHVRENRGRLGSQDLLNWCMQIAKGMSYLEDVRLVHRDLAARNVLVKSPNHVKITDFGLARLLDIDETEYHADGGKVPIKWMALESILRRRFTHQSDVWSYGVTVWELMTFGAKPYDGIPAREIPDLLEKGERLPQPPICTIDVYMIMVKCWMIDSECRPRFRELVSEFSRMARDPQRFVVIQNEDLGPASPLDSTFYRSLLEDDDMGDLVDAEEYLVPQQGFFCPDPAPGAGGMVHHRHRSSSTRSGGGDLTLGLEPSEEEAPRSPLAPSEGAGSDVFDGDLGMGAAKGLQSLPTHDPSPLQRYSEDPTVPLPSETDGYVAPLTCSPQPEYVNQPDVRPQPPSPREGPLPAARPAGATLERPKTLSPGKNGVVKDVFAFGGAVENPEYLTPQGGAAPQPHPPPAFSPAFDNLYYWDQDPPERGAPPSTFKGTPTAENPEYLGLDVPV

Cc1ccc(OCC(=O)Nc2cc(-c3nn4c(C)nnc4s3)ccc2C)cc1
inactive: growth inhibition [1] 0.12% | viability increase [2] -4.09% | viability [3] 93.7% | viability [4] 88% | inhibition [5] 3.09% | RAM network inhibition [6] 10.7%

COc1ccc(OC)c(C2CC(=O)N3CN(c4cccc(Cl)c4)CSC3=C2C#N)c1 (stereo unspecified)
inactive: growth inhibition [1] 1.31% | viability increase [2] -2.23% | viability [3] 100% | viability [4] 95.4% | inhibition [5] 2.46% | RAM network inhibition [6] 8.89%

O=C(Nc1nc2c(s1)CCCC2)c1ccc2ncsc2c1
inactive: growth inhibition [1] 14.5% | viability increase [2] -2.76% | viability [3] 68.4% | viability [4] 76.7% | inhibition [5] -0.135% | RAM network inhibition [6] 0.27%

COc1ccc(NC(=O)CSc2nnc(Cn3c(=O)sc4ccccc43)n2C)c(OC)c1
inactive: growth inhibition [1] 2.11% | viability increase [2] -4.82% | viability [3] 101% | viability [4] 92.7% | inhibition [5] -0.285% | RAM network inhibition [6] 1.01%

CC(=O)NC(=S)c1c(N)n(Cc2ccccc2)c(=O)n(C)c1=O
inactive: growth inhibition [1] 19.2% | viability increase [2] -3.97% | viability [3] 84.6% | viability [4] 80% | inhibition [5] 0.92% | RAM network inhibition [6] 4.62%

Cc1csc(NC(=O)CSc2nnc(Cc3cccn3C)n2CCc2ccccc2)n1
inactive: growth inhibition [1] 11% | viability increase [2] -3.58% | viability [3] 87.1% | viability [4] 82.6% | inhibition [5] 0.505% | RAM network inhibition [6] 9.43%

Cc1ccc(/C=c2/sc3nnc(-c4ccccc4Cl)n3c2=O)o1
inactive: growth inhibition [1] -7.07% | viability increase [2] -5% | viability [3] 90.9% | viability [4] 93% | inhibition [5] 0.785% | RAM network inhibition [6] 3.46%

Fc1ccc(-c2nnc3ccc(N4CCc5ccccc5C4)nn23)cc1
inactive: growth inhibition [1] 14.2% | viability increase [2] -7.99% | inhibition [5] 2.02% | RAM network inhibition [6] 3.14%
active: viability [3] 2.21% | viability [4] 1.42%

CCOc1cccc(C(=O)Nc2cc(-c3nn4c(C)nnc4s3)ccc2C)c1
inactive: growth inhibition [1] 9.19% | viability increase [2] -4.79% | viability [3] 100% | viability [4] 93.6% | inhibition [5] 0.07% | RAM network inhibition [6] 2.22%

CCC1(C)Cc2nc3sc(C(=O)O)c(N)c3cc2CO1 (stereo unspecified)
inactive: growth inhibition [1] -4.39% | viability increase [2] -3.61% | viability [3] 94.2% | inhibition [5] 1.71% | RAM network inhibition [6] 6.29%

Cn1c(CNc2ccccc2O)nc2ccccc21
inactive: growth inhibition [1] -5.35% | viability increase [2] -6.1% | viability [3] 68.8% | viability [4] 64% | inhibition [5] 0.42% | RAM network inhibition [6] -1.31%

COC(=O)Cn1c(=NC(=O)CSC(C)=O)sc2ccccc21
inactive: growth inhibition [1] 4.79% | viability increase [2] -1.9% | viability [3] 98.5% | viability [4] 101% | inhibition [5] 2.89% | RAM network inhibition [6] 5.91%

CC(=O)C1=C(C)Nc2cc(C(F)(F)F)ccc2S1
inactive: growth inhibition [7] 27.2% | viability increase [2] -1.14% | viability [3] 93.6% | viability [4] 85.7% | inhibition [5] 1.77% | RAM network inhibition [6] 4.09%

COc1ccc(Br)cc1C1CC(=O)N2CN(C)CSC2=C1C#N (stereo unspecified)
inactive: growth inhibition [1] 4.76% | viability increase [2] -4.75% | viability [3] 81.6% | viability [4] 78.3% | inhibition [5] 0.03% | RAM network inhibition [6] 1.82%

COc1cc(Cl)c(C)cc1NC(=O)CSc1nnc(-c2cccnc2)n1Cc1ccco1
inactive: growth inhibition [1] 4.79% | viability increase [2] -3.48% | viability [3] 84.8% | viability [4] 79.8% | inhibition [5] 0.775% | RAM network inhibition [6] 7.75%

COc1ccc(OCc2nnc3n2N=C(c2ccc(Br)cc2)CS3)cc1
inactive: growth inhibition [1] 3.29% | viability increase [2] 2.18% | viability [3] 70% | viability [4] 72.2% | inhibition [5] 0.955% | RAM network inhibition [6] 3.18%

COc1ccc(OCC(=O)Nc2cc(OC)cc(OC)c2)cc1
inactive: growth inhibition [7] 7.43% | viability increase [2] -3.71% | viability [3] 88.7% | viability [4] 93.9% | inhibition [5] -0.89% | RAM network inhibition [6] -2.47%

CSc1nc(-c2ccccc2)nc2[nH]ccc(=O)c12
inactive: growth inhibition [7] -18.3% | viability increase [2] -3.93% | viability [3] 76% | viability [4] 80.6% | inhibition [5] 0.065% | RAM network inhibition [6] 1.4%

Cc1ccccc1C(OCCN(C)C)c1ccccc1 (stereo unspecified)
93%: viability [8]
80.5%: viability [13, 14]
inactive: Her2 level [9] 86% | viability [10] 93% | viability [11] 98.9% | viability [12] 91.3% | differential viability (reversal) ([13]; H69AR cells + 2 uM doxorubicin) 10.8%
91.3%: viability [13, 15]

COc1ccc([C@@H]2Sc3ccccc3N(CCN(C)C)C(=O)[C@@H]2OC(C)=O)cc1
92.1%: viability [13, 15]
inactive: Her2 level [9] 106% | viability [10] 76% | viability [11] 100% | viability [12] 92.1% | differential viability (reversal) ([13]; H69AR cells + 2 uM doxorubicin) -11.2%
76%: viability [8]
103%: viability [13, 14]

C[C@@H]1C[C@H]2[C@@H]3CCC4=CC(=O)C=C[C@]4(C)[C@@]3(F)[C@@H](O)C[C@]2(C)[C@@]1(O)C(=O)COP(=O)(O)O
99%: viability [8]
97.9%: viability [13, 15]
inactive: Her2 level [9] 125% | viability [10] 99% | viability [11] 102% | viability [12] 97.9% | differential viability (reversal) ([13]; H69AR cells + 2 uM doxorubicin) -24.3%
122%: viability [13, 14]
